Publication PMC11006913
Positions count from the first letter of the chain named.

Biological target: T1, PAX4 (Homo sapiens, UniProt O43316 9-242, R200K)
T1 sequence: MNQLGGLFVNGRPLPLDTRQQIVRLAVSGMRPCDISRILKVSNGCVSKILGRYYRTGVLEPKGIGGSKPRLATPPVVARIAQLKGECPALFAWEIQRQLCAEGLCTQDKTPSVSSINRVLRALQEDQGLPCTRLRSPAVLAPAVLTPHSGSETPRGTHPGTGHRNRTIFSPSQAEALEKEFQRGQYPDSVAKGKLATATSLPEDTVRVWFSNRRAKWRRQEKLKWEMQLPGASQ
Assay: PBM; 200 nM protein, PBS
Conditions: dsDNA, one strand shown

Sequence	binding signal
AAATTAAC	11.6 upbm affinity estimate (log intensity, higher = more binding, comparable within an allelic series)
ATTAATTC	11.9 upbm affinity estimate (log intensity, higher = more binding, comparable within an allelic series)
CGAAGGCC	9.2 upbm affinity estimate (log intensity, higher = more binding, comparable within an allelic series)

Biological target: PRRX1 (Homo sapiens, UniProt P54821 80-166, F113S)
Assay: PBM; 200 nM protein, PBS
Conditions: dsDNA, one strand shown

PRRX1 (Homo sapiens, UniProt P54821 80-166, F113S), sequence (P54821 80-166 F113S): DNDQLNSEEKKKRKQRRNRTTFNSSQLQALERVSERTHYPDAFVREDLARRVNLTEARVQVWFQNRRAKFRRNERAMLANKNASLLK

Sequence	binding signal
GAGGACCC	9.19 upbm affinity estimate (log intensity, higher = more binding, comparable within an allelic series)
ATTAATTC	11.1 upbm affinity estimate (log intensity, higher = more binding, comparable within an allelic series)
CGAGGGCA	9.29 upbm affinity estimate (log intensity, higher = more binding, comparable within an allelic series)
AGGGCACC	9.03 upbm affinity estimate (log intensity, higher = more binding, comparable within an allelic series)

Biological target: T2, PAX4 (Homo sapiens, UniProt O43316 9-242)
T2 sequence: T1 sequence with K192R
Assay: PBM; 200 nM protein, PBS
Conditions: dsDNA, one strand shown

Sequence	binding signal
AAATTAAC	12.2 upbm affinity estimate (log intensity, higher = more binding, comparable within an allelic series)
ATTAATTC	12.5 upbm affinity estimate (log intensity, higher = more binding, comparable within an allelic series)
CGAAGGCC	9.31 upbm affinity estimate (log intensity, higher = more binding, comparable within an allelic series)

Biological target: ALX4 (Homo sapiens, UniProt Q9H161 200-286, Q225E)
Assay: PBM; 200 nM protein, PBS
Conditions: dsDNA, one strand shown

ALX4, sequence (Q9H161 200-286 Q225E): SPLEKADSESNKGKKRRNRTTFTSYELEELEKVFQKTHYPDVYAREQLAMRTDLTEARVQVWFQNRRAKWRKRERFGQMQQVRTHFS

Sequence	binding signal
GAGGACCC	7.98 upbm affinity estimate (log intensity, higher = more binding, comparable within an allelic series)
AAATTAAC	12.7 upbm affinity estimate (log intensity, higher = more binding, comparable within an allelic series)
ATTAATTC	12.7 upbm affinity estimate (log intensity, higher = more binding, comparable within an allelic series)
CGAGGGCA	8.26 upbm affinity estimate (log intensity, higher = more binding, comparable within an allelic series)
AGGGCACC	8.09 upbm affinity estimate (log intensity, higher = more binding, comparable within an allelic series)
CGAAGGCC	8.19 upbm affinity estimate (log intensity, higher = more binding, comparable within an allelic series)

Biological target: T3, PAX4 (Homo sapiens, UniProt O43316 9-242, R200Q)
T3 sequence: T1 sequence with K192Q
Assay: PBM; 200 nM protein, PBS
Conditions: dsDNA, one strand shown

Sequence	binding signal
AAATTAAC	11.9 upbm affinity estimate (log intensity, higher = more binding, comparable within an allelic series)
ATTAATTC	12.1 upbm affinity estimate (log intensity, higher = more binding, comparable within an allelic series)
CGAAGGCC	9.3 upbm affinity estimate (log intensity, higher = more binding, comparable within an allelic series)

Biological target: T4, PAX4 (Homo sapiens, UniProt O43316 9-242, F177V)
T4 sequence: T1 sequence with F169V, K192R
Assay: PBM; 200 nM protein, PBS
Conditions: dsDNA, one strand shown

Sequence	binding signal
AAATTAAC	10.5 upbm affinity estimate (log intensity, higher = more binding, comparable within an allelic series)
ATTAATTC	10.7 upbm affinity estimate (log intensity, higher = more binding, comparable within an allelic series)
CGAAGGCC	9.19 upbm affinity estimate (log intensity, higher = more binding, comparable within an allelic series)

Biological target: HOXC10 (Homo sapiens, UniProt Q9NYD6 254-340, K271E)
Assay: PBM; 200 nM protein, PBS
Conditions: dsDNA, one strand shown

HOXC10, sequence (Q9NYD6 254-340 K271E): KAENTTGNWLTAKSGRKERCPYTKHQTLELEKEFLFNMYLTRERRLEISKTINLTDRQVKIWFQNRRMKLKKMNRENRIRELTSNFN

Sequence	binding signal
GCGAGTCC	10.1 upbm affinity estimate (log intensity, higher = more binding, comparable within an allelic series)
TTAAATAA	11.1 upbm affinity estimate (log intensity, higher = more binding, comparable within an allelic series)
CAGAGGGA	10.1 upbm affinity estimate (log intensity, higher = more binding, comparable within an allelic series)
TATTAAGA	10.9 upbm affinity estimate (log intensity, higher = more binding, comparable within an allelic series)
CTCGGCCA	10.1 upbm affinity estimate (log intensity, higher = more binding, comparable within an allelic series)
CGTCCGCC	10 upbm affinity estimate (log intensity, higher = more binding, comparable within an allelic series)
CATTAACA	11.6 upbm affinity estimate (log intensity, higher = more binding, comparable within an allelic series)
CCGGGGAA	9.99 upbm affinity estimate (log intensity, higher = more binding, comparable within an allelic series)
ATACTATA	11 upbm affinity estimate (log intensity, higher = more binding, comparable within an allelic series)

Biological target: T5, PAX4 (Homo sapiens, UniProt O43316 9-242, F177Y)
T5 sequence: T1 sequence with F169Y, K192R
Assay: PBM; 200 nM protein, PBS
Conditions: dsDNA, one strand shown

Sequence	binding signal
AAATTAAC	10.9 upbm affinity estimate (log intensity, higher = more binding, comparable within an allelic series)
ATTAATTC	11.2 upbm affinity estimate (log intensity, higher = more binding, comparable within an allelic series)
CGAAGGCC	9.09 upbm affinity estimate (log intensity, higher = more binding, comparable within an allelic series)

Biological target: VAX1 (Homo sapiens, UniProt Q5SQQ9 86-172)
Assay: PBM; 200 nM protein, PBS
Conditions: dsDNA, one strand shown

VAX1 (Homo sapiens, UniProt Q5SQQ9 86-172), sequence (Q5SQQ9 86-172): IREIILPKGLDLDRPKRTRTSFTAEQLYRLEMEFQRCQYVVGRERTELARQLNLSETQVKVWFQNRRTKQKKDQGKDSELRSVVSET

Sequence	binding signal
CGTCCGCC	7.19 upbm affinity estimate (log intensity, higher = more binding, comparable within an allelic series)
TGATGGCA	9.08 upbm affinity estimate (log intensity, higher = more binding, comparable within an allelic series)
CCGGGGAA	7.17 upbm affinity estimate (log intensity, higher = more binding, comparable within an allelic series)

Biological target: VAX1 (Homo sapiens, UniProt Q5SQQ9 86-172, T142I)
Assay: PBM; 200 nM protein, PBS
Conditions: dsDNA, one strand shown

VAX1 (Homo sapiens, UniProt Q5SQQ9 86-172, T142I), sequence (Q5SQQ9 86-172 T142I): as the sequence (Q5SQQ9 86-172) above, with T57I counted along it

Sequence	binding signal
CGTCCGCC	7.31 upbm affinity estimate (log intensity, higher = more binding, comparable within an allelic series)
TGATGGCA	8.72 upbm affinity estimate (log intensity, higher = more binding, comparable within an allelic series)
CCGGGGAA	7.19 upbm affinity estimate (log intensity, higher = more binding, comparable within an allelic series)

Biological target: T6, PAX4 (Homo sapiens, UniProt O43316 9-242, R227W)
T6 sequence: T1 sequence with K192R, R219W
Assay: PBM; 200 nM protein, PBS
Conditions: dsDNA, one strand shown

Sequence	binding signal
AAATTAAC	10.9 upbm affinity estimate (log intensity, higher = more binding, comparable within an allelic series)
ATTAATTC	11 upbm affinity estimate (log intensity, higher = more binding, comparable within an allelic series)
CGAAGGCC	9.29 upbm affinity estimate (log intensity, higher = more binding, comparable within an allelic series)

Biological target: ALX3 (Homo sapiens, UniProt O95076 139-225, N203S)
Assay: PBM; 200 nM protein, PBS
Conditions: dsDNA, one strand shown

ALX3, sequence (O95076 139-225 N203S): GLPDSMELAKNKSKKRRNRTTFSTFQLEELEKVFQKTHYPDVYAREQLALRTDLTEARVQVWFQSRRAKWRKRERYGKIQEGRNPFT

Sequence	binding signal
AAATTAAC	8.57 upbm affinity estimate (log intensity, higher = more binding, comparable within an allelic series)
TTAAATAA	8.72 upbm affinity estimate (log intensity, higher = more binding, comparable within an allelic series)
ATTAATTC	8.51 upbm affinity estimate (log intensity, higher = more binding, comparable within an allelic series)

Biological target: PRRX1 (Homo sapiens, UniProt P54821 80-166)
Assay: PBM; 200 nM protein, PBS
Conditions: dsDNA, one strand shown

PRRX1 (Homo sapiens, UniProt P54821 80-166), sequence (P54821 80-166): as the sequence (P54821 80-166 F113S) above, with S34F counted along it

Sequence	binding signal
GAGGACCC	9.51 upbm affinity estimate (log intensity, higher = more binding, comparable within an allelic series)
CGAGGGCA	9.63 upbm affinity estimate (log intensity, higher = more binding, comparable within an allelic series)
AGGGCACC	9.28 upbm affinity estimate (log intensity, higher = more binding, comparable within an allelic series)
